Sampled rows, rich in hits. Any-hit rate of the full collection: about 14%.
A350 fluor = A350 region autofluorescence | Compound autofluorescence, 340/450 nm, Alexa 350 dye-equivalents; stronger effect = higher value | max dye-equivalent concentration, M | 59,000 compounds, 11% hits; in the data active means max dye-equivalent concentration above about 10 nM; inconclusive means mostly about 1.1 nM to 9.6 nM
CRE-bla Fsk = CRE-bla signaling modulation under forskolin stimulation; CHO CRE-bla reporter (cAMP response element driving beta-lactamase), forskolin EC10, beta-lactamase ratio; Potency, µM (titrated, usually from 38.2 µM), hits mostly activators; 71,000 compounds, 2.5% hits; AID 662; active means well fitted activation curve with a large enough effect in the signal ratio, with a control signal flat, not every such curve was filed as active; inconclusive means small, poorly fitted or top-dose-only effect, or effect the other way, or a change in a side signal; the % refers to the signal ratio
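Modulation of forskolin-driven signalling is measured in CHO cells carrying a CRE-controlled beta-lactamase reporter. Cells are stimulated with EC10 NKH 477 in the presence of titrated compound for 3 h at 37 °C, then loaded with CCF4 for 2 h at room temperature.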
HADH2 inh = inhibitors of human HADH2 dehydrogenase; Q99714; Potency, µM (series often up to 57.1 µM), most hits filed as inhibitors; recombinant HADH2, NADH fluorescence, beta-hydroxybutyryl-CoA; AID 886; 73,000 compounds, 3.4% hits; further: nearly all actives have a fitted effect of over 60% in size
Target sequence (Q99714 whole entry, looked up, one chain of several): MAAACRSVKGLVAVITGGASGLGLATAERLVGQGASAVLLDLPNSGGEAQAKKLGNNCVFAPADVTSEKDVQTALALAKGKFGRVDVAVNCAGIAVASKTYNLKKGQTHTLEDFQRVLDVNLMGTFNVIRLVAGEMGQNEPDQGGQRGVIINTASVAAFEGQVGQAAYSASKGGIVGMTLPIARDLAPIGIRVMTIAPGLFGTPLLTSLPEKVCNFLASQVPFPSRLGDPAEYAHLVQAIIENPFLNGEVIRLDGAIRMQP
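E. coli-expressed His-tagged HADH2 tested at 20 nM in alkaline Tris buffer (pH 9.0); oxidation of 90 uM beta-hydroxybutyryl-CoA with 1 mM NAD+ tracked fluorimetrically for 4 min.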
AID923 = qHTS Assay for Allosteric/Competitive Inhibitors of Caspase-1: Spectroscopic Profiling in AFC Spectral Region | compound fluorescence, AFC spectral region (405/520 nm) | Potency, µM (series often up to 57.5 µM), most hits filed as activators | 75,000 compounds, 1.1% hits
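Titrations up to 57 uM read every 20 sec for 3 min (405/520 nm) with 50 nM caspase 1 and 5 uM Ac-WEHD-AFC, pH 7.5 HEPES buffer. Fluorescence-vs-time intercept gave baseline, scaled against on-plate AFC standard.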
HSD17B inh = inhibitors of human HSD17B10 dehydrogenase. 75,000 compounds, 7.6% hits. recombinant HSD17B10, NADH fluorescence kinetic. Q99714. Potency, µM (doses to about 57.1 µM), actives largely listed as inhibitors;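 further: the protocol describes HADH2 (HSD17B10) and not the HSD17B4 of the title; nearly all actives have a fitted effect of over 70% in size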
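20 nM HADH2, pH 9.0 Tris/Tween; cpd preinc 15 min RT; start w/ 1 mM NAD+ + 90 uM b-hydroxybutyryl-CoA; kinetic fluor ex360/em450 q30s x 4 min; delta last-first.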
4-MU autofl = 4-MU region autofluorescence; compound autofluorescence, 340/450 nm, 4-MU equivalents; stronger effect = higher value; max dye-equivalent concentration, M; 59,000 compounds, 11% hits; AID 589; in the data active means max dye-equivalent concentration above about 10 nM; inconclusive means mostly about 1.1 nM to 9.6 nM
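Compounds in 100 mM Tris, pH 8.0, incubated 15 min at room temperature, then fluorescence read at 340 nm excitation/450 nm emission. Signal converted to 4-MU dye-equivalent concentration using an on-plate six-point 4-MU standard curve.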
Hits are given with their value; i = inactive; ? = inconclusive; nt = no result given; [ ] = another dose, or the depositor's remark. Unless noted, the call rests on the fitted dose curve; in most records, active means well fitted curve in the direction sought with a large enough effect; inconclusive means small, poorly fitted or top-dose-only effect, or another doubt; inactive means no such curve, though single readings can be large; an effect the other way counts as inactive or inconclusive.

SMILES | A350 fluor | CRE-bla Fsk | HADH2 inh | AID923 | HSD17B inh | 4-MU autofl
CC1CN2C(CCC(C)C2c2ccc(Br)cc2)C(=O)O1 (stereo not given) | nt | nt | i[11.4 µM] | i[11.5 µM] | i[11.4 µM] | nt
CCn1c(=N)n(CC(O)COc2cccc(C)c2)c2ccccc21 (stereo not given) | 2.7e-07M | ? | i | i | i | 2.4e-07M
COc1ccc2ccc(=O)oc2c1 | nt | nt | nt | i | 25.1µM | nt
COc1ccc2nc3sc(C(=O)N4CCN(C)CC4)cc3cc2c1 | 8.2e-08M | ? | i | i | 25µM | 8.7e-08M
COC(=O)C1C(=O)N2CCCSC2=C(C#N)C1c1cccs1 (stereo not given) | ? | i | i | i | i | i
CSC(N)=NCCCC(N)C(=O)O (stereo not given) | nt | nt | nt | i | i | nt
COc1cc(C)c2c(=O)cc(-c3ccccc3)oc2c1 | nt | nt | nt | i | i | nt
CCOC(=O)C1=C(C)NC2=C(C(=O)CCC2)C1c1cc(OC)ccc1OC (stereo not given) | nt | i | i | i | i | nt
COc1ccc(C(C)=O)cc1COC(=O)c1cccc(N(C)C)c1 | 2.7e-08M | ? | i | i | 31.6µM | 2.6e-08M
N=C1N=C(N)c2cc3ccccc3cc21 | nt | i | ? | i | 32µM | nt
Cc1nc2sc3c(c2c2nc(-c4ccco4)nn12)CC(C)(C)OC3 | i | 3.2µM | i | i | i | i
Cc1ccsc1C=Nc1ccc(O)cc1 | nt | ? | 2.5µM | i | ? | nt
CCOC(=O)c1c(NC(=O)CN2CCOCC2)sc2c1CCCC2=O | nt | ? | i | i | i | nt
Cn1c(C(=O)N2CCc3ccccc3C2)cc2oc3ccccc3c21 | nt | nt | ? | i | ? | nt
CCOC(=O)C1CCN(C(=O)c2cc3cc4cc(OC)ccc4nc3o2)CC1 | 1.6e-07M | ? | i | i | 25µM | 1.7e-07M
COc1ccc(OCCNC(=O)c2ccccc2OCC(=O)N2CCCCC2)cc1 | i | i | i | i | i | i
COC(=O)c1c(C(=O)OC)c2cc(C)ccn2c1Cl | 7.8e-08M | ? | i | i | ? | 8.8e-08M
O=c1[nH]c(Cl)nc2c1ncn2C1OC(CO)C(O)C1O (stereo not given) | nt | nt | nt | i | i | nt
COC(=O)c1cc(C(=O)OC)cc(N2C(=O)CN=C2Nc2nc(C)cc(C)n2)c1 | ? | i | i | i | i | i
N#Cc1nc(-c2ccc(Cl)cc2)oc1NCCc1ccccn1 | ? | i | i | i | 0.794µM | ?
O=C(Nc1ccc2nn(-c3ccccc3)nc2c1)c1ccc(Br)o1 | 7.9e-08M | i | i | i | 25µM | 5.9e-08M
CCCn1c(C)nc2c(NCCCCN(C)C)nc(C)nc21 | nt | i | i | i | i | nt
Cc1ccc(C(C(=O)NC(C)(C)C)N(CC2CCCO2)C(=O)Cn2nnc(-c3ccc(C)o3)n2)cc1 (stereo not given) | i | i | i | i | i | i
O=C(NCc1ccccc1)N[C@@H](Cc1ccccc1)C(=O)O | 1.7e-08M | ? | i | i | i | 1.5e-08M
CN(C(=O)C1CCOC1)c1nnc(-c2cnccn2)s1 (stereo not given) | i | i | i | i | 25.1µM | i
SMILES | A350 fluor | CRE-bla Fsk | HADH2 inh | AID923 | HSD17B inh | 4-MU autofl
CC1(C(=O)N(c2ccccc2)C(C(=O)NC2CCCC2)c2ccccn2)CC(=O)N=C2C=CC=CN21 (stereo not given) | 4.13e-07M | i | i | i | 25.1µM | 4.72e-07M
N#Cc1ccccc1NC(=O)CSc1nccn1CCc1ccccc1 | ? | i | i | i | i | ?
CC1CCCN(C(=O)C2CCN(CCCc3ccccc3)CC2)C1 (stereo not given) | 2.4e-08M | ? | i | i | i | 2.8e-08M
CCC1(C)Cc2c(C#N)c(N)sc(=S)c2CO1 (stereo not given) | 2.8e-08M | nt | nt | nt | nt | 2.3e-08M
CCOc1ccccc1N1CCN(c2nc(N)c(C#N)c(CC#N)c2C#N)CC1 | ? | i | i | i | i | ?
Cc1cc(C(=O)O)c(=O)[nH]c1C | ? | i | i | i | 31.6µM | ?
COc1ccc(OC)c(C2CC(=O)N3CN(c4cccc(Cl)c4C)CSC3=C2C#N)c1 (stereo not given) | nt | i | 1.3µM | i | 32µM | nt
COc1cc(OC)c2c(C)cc(=O)oc2c1 | 2.68e-07M | ? | 3.98µM | i | 3.16µM | 2.71e-07M
Cc1cc2sc(C)[n+](CCCOS(=O)(=O)O)c2cc1C | i | i[7.6 µM] | ? | i[11.5 µM] | i[11.4 µM] | i
COc1ccccc1CN1CC2(CCN(C(=O)c3cc(C(F)(F)F)cc(C(F)(F)F)c3)CC2)C1 | i | i | i | i | i | i

Bioassay records as filed in PubChem.
